Experimental data as given in PubChem BioAssay (NCATS).
Inconclusive results are not listed. Activity calls are given as the source filed them. Unless noted, the call rests on the fitted dose curve; in most records, active means well fitted curve in the direction sought with a large enough effect; inconclusive means small, poorly fitted or top-dose-only effect, or another doubt; inactive means no such curve, though single readings can be large; an effect the other way counts as inactive or inconclusive.

What was measured:
[1] = Validation of Assay for Modulators of Lamin A Splicing (AID 1459; active means well fitted curve in the direction sought with a large enough effect in the signal ratio; the % refers to the signal ratio;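 further: cells exposed to compound for two days before reading; 0% is about no effect; ratio rise marks activators and ratio drop marks inhibitors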)
Summary of the method: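 S3 HeLa cells stably expressing a lamin A-EGFP splicing minigene and DsRed2 were seeded at 600 cells/well in Opti-MEM with 2% FBS, pin-dosed, and incubated 48 hrs at 37 °C, 5% CO2. Laser-scanning cytometry (488 nm) gave GFP/RFP total intensity ratio.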

[2] = qHTS Assay for Lipid Storage Modulators (AID 1519; calls by dose curve); conditions: Drosophila S3 cells, BODIPY lipid droplet/cell ratio, laser cytometry, cells loaded with oleic acid
Summary of the method: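 Cells seeded at 5,000 per well were treated with compounds over a concentration series and loaded with oleic acid (400 uM, as added). Lipid droplet fluorescence (488 nm excitation, 500-530 nm channel) was read by laser-scanning cytometry and normalized to 20 uM Triacsin C.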

[3] = target: DNA repair nuclease/redox regulator APEX1 (Homo sapiens) (UniProt P27695); assay: qHTS Validation Assay for Inhibitors of the Human Apurinic/apyrimidinic Endonuclease 1 (APE1) (AID 1705;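 further: TAMRA fluorescence gain over two minutes as APE1 cuts a quenched THF abasic duplex; on the % scale 0 is the no-effect control and ±100 the full control effect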)
Summary of the method: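 Human APE1 was preincubated with compound for 15 min at room temperature, then 50 nM (final) THF-abasic double-stranded DNA substrate bearing 5'-TAMRA and 3'-BHQ-2 was added. Incision-driven fluorescence rise (ex 525/em 598 nm) was read kinetically.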

[4] = Counterscreen for APE1 Inhibitors: Fluorescent Dye Displacement Validation Assay (AID 1707);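 further: plate controls were ThO with dsDNA and no compound for no effect and ThO without dsDNA for full effect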
Summary of the method: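 Counterscreen flags promiscuous DNA binders: compounds displacing ThO from duplex DNA (abasic THF site, 50 nM) reduce 540 nm emission (480 nm excitation). ThO 250 nM final; Tris-HCl pH 7.5 with NaCl, MgCl2 and Tween-20.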

[5] = target: Endonuclease 4 (Escherichia coli (strain K12)) (UniProt P0A6C1); assay: Counterscreen for APE1 Inhibitors: qHTS Validation Assay for Inhibitors of Endonuclease IV (AID 1708); further: on the % scale 0 is the no-effect control and ±100 the full control effect
Summary of the method: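 Enzyme (2 nM) + compound, 15 min RT; add 50 nM TAMRA/BHQ-2 THF-site dsDNA; kinetic read ex525/em598, 3 reads/60 s; activity = read 3 − read 1. Buffer Tris pH 7.5, 50 mM NaCl, 2 mM MgCl2, DTT, Tween-20.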

[6] = qHTS for differential inhibitors of proliferation of Plasmodium falciparum line 7G8 (AID 1815);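 further: parasite growth measured after three days of incubation; plate controls were vehicle wells for no effect and reference inhibitor wells for full effect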
[7] = qHTS for differential inhibitors of proliferation of Plasmodium falciparum line GB4 (AID 1816); conditions: Potency: Plasmodium falciparum GB4 proliferation inhibition;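 further: parasite growth measured after 72 h incubation; 0% = vehicle DMSO and -100% = reference inhibitor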
[8] = qHTS for differential inhibitors of proliferation of Plasmodium falciparum line 3D7 (AID 1876); further: potency means the concentration at half of the fitted maximal effect
[9] = qHTS for differential inhibitors of proliferation of Plasmodium falciparum line D10 (AID 1877);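 further: parasites grown with compound for 72 h before DNA staining; plate controls were vehicle wells for no effect and reference inhibitor wells for full effect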
[10] = qHTS for differential inhibitors of proliferation of Plasmodium falciparum line Dd2 (AID 1882); conditions: Potency: Plasmodium falciparum Dd2 proliferation inhibition;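 further: plate controls were DMSO vehicle for no effect and 0.29 µM artemisinin for full effect; nearly all actives have a fitted effect of over 65% in size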
Summary of the method: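 SYBR Green DNA fluorescence (ex 485, em 535 nm) after overnight lysis quantifies parasite growth; compound exposure lasted 72 h at 37 C on infected red cells at 2.5% hematocrit, 0.3% parasitemia (final). Artemisinin 0.29 uM and vehicle wells define normalization.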

[11] = qHTS for differential inhibitors of proliferation of Plasmodium falciparum line HB3 (AID 1886); conditions: Potency: Plasmodium falciparum HB3 proliferation inhibition;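 further: parasites grown with compound for 72 h before SYBR Green readout; plate controls were vehicle for no effect and reference inhibitor for full effect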
[12] = qHTS Assay for Modulators of Human Peripheral Myelin Protein 22 (PMP22) Expression/Activity (AID 1967; active means well fitted curve in the direction sought with a large enough effect in the signal ratio; the % refers to the signal ratio;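 further: 0% = untreated cells and 100% end not stated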)
Summary of the method: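 MSC80 mouse Schwann cells stably carrying Pmp22 promoter–green click beetle luciferase plus EF-alpha–red luciferase control were dosed for 24h at 37 °C. Dual-colour luminescence was filter-overlap corrected; %Activity came from green/red ratio versus untreated cells.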

[13] = target: Ferritin light chain (Equus caballus) (UniProt P02791); assay: qHTS Validation Assay for Identification of Novel General Anesthetics (AID 2323); further: on the % scale 0 is the no-effect control and ±100 the full control effect
Summary of the method: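 Competitive displacement of profluorescent 1-aminoanthracene (1-AMA, 50% saturated solution in PBS) from 10 uM horse-spleen apoferritin. Compounds incubated 10 min at room temperature; fluorescence read at 380 nm excitation/535 nm emission, normalized to free 1-AMA and complex, fitted with four-parameter Hill equation.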

[14] = target: ATP-dependent DNA helicase Q1 (Homo sapiens) (UniProt P46063); assay: qHTS Validation Assay for Inhibitors of RecQ-Like Dna Helicase 1 (RECQ1) (AID 2353);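 further: plate controls were DMSO vehicle for no effect and enzyme-free control for full effect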
Summary of the method: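 RECQ1T1 50 nM; forked duplex (20 bp + 30-nt ss tails) 200 nM, ATP 2 mM final; pH 8.0, 2 mM MgCl2, 2.5 ug/ml poly(dI-dC); 15 min compound preincubation; discontinuous kinetic read over 2 h at RT.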

[15] = target: RecQ-like DNA helicase BLM (Homo sapiens) (UniProt P54132); assay: qHTS Validation Assay for Inhibitors of Bloom's syndrome helicase (BLM) (AID 2364);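 further: plate controls were DMSO vehicle for no effect and enzyme-free control for full effect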
Summary of the method: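 BLM 50 nM in 25 mM Tris-HCl pH 8.0, 5 mM NaCl, 2 mM MgCl2, 1 mM DTT, 0.01% Tween-20, 2.5 ug/ml poly(dI-dC); 15 min cpd preinc, RT. Start: 200 nM forked DNA + 2 mM ATP (final). TAMRA read, 2 reads 2 h apart.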

[16] = Validation screen for inhibitors of Lassa infection (AID 463096; calls by dose curve; further: on the % scale 0 is the no-effect control and ±100 the full control effect)
[17] = Validation screen for small molecules that induce DNA re-replication in MCF 10A normal breast cells (AID 463097); further: 0% is about no effect; nearly all actives have a fitted effect of over 60% in size
Summary of the method: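 Readout: Hoechst nuclear fluorescence intensity, 405 ex / 500-530 em, by scanning plate imager; re-replication scored as increase in nuclei with elevated DNA content. Cells exposed to compound 48 hr, 37 C, 5% CO2 beforehand.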

[18] = Quantitative high throughput screen for delayed death inhibitors of the malarial parasite plastid, 48 hour incubation (AID 488752); further: on the % scale 0 is the no-effect control and ±100 the full control effect; nearly all actives have a fitted effect of over 65% in size
Summary of the method: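 First, compound was pinned into RPMI 1640 medium containing 0.5% Albumax. Next, reporter-parasite-infected erythrocytes were added to 2% hematocrit and 0.1% parasitemia. After 48 h at 37 C under 5% CO2, luciferase detection reagent was added and luminescence read.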

[19] = target: M-phase phosphoprotein 8 (Homo sapiens) (UniProt Q99549); assay: qHTS Validation Assay for Inhibitors for MPP8 Chromodomain Interactions with Methylated Histone Tails (AID 488949);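 further: AlphaScreen signal from MPP8 chromodomain bound to biotinylated H3K9me3 peptide; top concentration of the series differs between compounds; on the % scale 0 is the no-effect control and ±100 the full control effect; nearly all actives have a fitted effect of over 55% in size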
Summary of the method: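 MPP8 (50 nM) was preincubated with biotinylated H3(1-18)K9me3 peptide (50 nM) in PBS pH 7.4, 0.01% Tween-20 for 30 min at room temperature, then with compounds for 30 min; binding was detected by AlphaScreen.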

[20] = target: Transient receptor potential cation channel subfamily V member 1 (Homo sapiens) (UniProt Q8NER1); assay: HTS Assay for Compounds that Act as Enhancers of the Vanilloid Receptor 1 (AID 488979); further: 0% is about no effect
Summary of the method: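 TRPV1-expressing cells loaded with Fluo-8 calcium dye; compounds added and calcium influx read kinetically for 3 min (agonist phase), then capsaicin at EC20 added and read 2 min more for enhancement. Fluorescence ex 480/em 520 nm.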

[21] = target: Thyrotropin receptor (Homo sapiens) (UniProt P16473); assay: qHTS Assay for Antagonists of the Thyroid Stimulating Hormone Receptor (AID 488980); further: 0% is about no effect
Summary of the method: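 HEK293 cells transfected with human TSHR, suspended in HEPES-buffered HBSS with 70 uM RO 20-1724, were treated with compounds plus TSH at EC80 (4 nM final). cAMP was measured by competitive HTRF (cryptate anti-cAMP antibody, cAMP-d2 acceptor).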

[22] = target: Thyrotropin-releasing hormone receptor (Homo sapiens) (UniProt P34981); assay: qHTS for Small Molecule Agonists and Allosteric Enhancers of Human TRH Receptor: Validation Screen for Agonists (AID 493127;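 active means calcium activation more than 3 SD above the typical response in the agonist read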;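 further: intracellular calcium rise by fluo-8 fluorescence before TRH EC20 addition; 0% is about no effect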); conditions: TRH receptor agonist cell assay; at 2 µM; stronger effect = higher value
Summary of the method: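 Compounds are added by online pintool to dye-loaded TRHR cells while fluorescence is recorded every second. A rise in calcium signal during the agonist read marks activation; a later 10 nM TRH addition (EC20) serves the separate enhancer mode.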

[23] = target: Galactokinase (Homo sapiens) (UniProt P51570); assay: qHTS Validation Assay for Inhibitors of Human Galactokinase (GALK) (AID 493189); further: 0% is about no effect
Summary of the method: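 GALK (5 nM) with 35 uM ATP and 100 uM galactose in HEPES pH8.0, MgCl2, NaCl, DTT, BSA; 1 h at room temperature. Residual ATP read by Kinase-Glo Plus luminescence after 10 min.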

[24] = target: Voltage-gated inwardly rectifying potassium channel KCNH2 (Homo sapiens) (UniProt Q12809); assay: qHTS Assay for Small Molecule Inhibitors of the Human hERG Channel Activity (AID 588834);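 further: top concentration of the series differs between compounds; on the % scale 0 is the no-effect control and ±100 the full control effect; lower thallium flux fluorescence means stronger hERG block; nearly all actives have a fitted effect of over 50% in size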
Summary of the method: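 In hERG-transduced U2OS cells, dye-loaded for 1 hr at room temperature in dark, test compounds incubated 10 min at 37 °C before thallium stimulation. AC50 values derived by Hill modelling of concentration-response.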

[25] = tested on: Zika virus NS2B-NS3 protease; assay: Primary screen GU AMC qHTS for Zika virus inhibitors (AID 1347154);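 further: 0% = no-inhibitor control and -100% = no-enzyme control; nearly all actives have a fitted effect of over 70% in size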
Summary of the method: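 Unlinked Zika NS2B hydrophilic domain/NS3 protease domain noncovalent complex (25 nM final) in 10 mM Tris-HCl pH 8.0, 0.01% Tween 20, with AMC peptide substrate. Fluorescence (ex 340, em 450 nm) change over 15 min, room temperature; percent inhibition fitted to 4-parameter Hill equation.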

Sequence of Ferritin light chain (Equus caballus) (P02791 2-175 limits assumed): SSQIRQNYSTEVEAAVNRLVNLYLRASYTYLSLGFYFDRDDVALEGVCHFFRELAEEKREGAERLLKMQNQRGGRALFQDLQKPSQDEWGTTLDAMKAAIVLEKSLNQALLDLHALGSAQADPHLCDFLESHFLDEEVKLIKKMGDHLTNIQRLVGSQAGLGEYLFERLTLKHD
Sequence of Thyrotropin-releasing hormone receptor (Homo sapiens) (P34981 whole entry, looked up): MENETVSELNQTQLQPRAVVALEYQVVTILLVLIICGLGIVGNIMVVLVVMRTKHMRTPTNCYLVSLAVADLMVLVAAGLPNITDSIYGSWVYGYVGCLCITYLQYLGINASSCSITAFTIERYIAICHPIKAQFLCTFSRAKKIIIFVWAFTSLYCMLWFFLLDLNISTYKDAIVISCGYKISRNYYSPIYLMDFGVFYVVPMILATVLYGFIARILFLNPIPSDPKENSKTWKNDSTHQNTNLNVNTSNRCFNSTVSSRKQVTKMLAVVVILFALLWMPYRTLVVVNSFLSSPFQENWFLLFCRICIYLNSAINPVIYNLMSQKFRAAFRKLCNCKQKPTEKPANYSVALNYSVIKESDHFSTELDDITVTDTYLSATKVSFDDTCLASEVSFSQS
Sequence of M-phase phosphoprotein 8 (Homo sapiens) (Q99549 whole entry, looked up): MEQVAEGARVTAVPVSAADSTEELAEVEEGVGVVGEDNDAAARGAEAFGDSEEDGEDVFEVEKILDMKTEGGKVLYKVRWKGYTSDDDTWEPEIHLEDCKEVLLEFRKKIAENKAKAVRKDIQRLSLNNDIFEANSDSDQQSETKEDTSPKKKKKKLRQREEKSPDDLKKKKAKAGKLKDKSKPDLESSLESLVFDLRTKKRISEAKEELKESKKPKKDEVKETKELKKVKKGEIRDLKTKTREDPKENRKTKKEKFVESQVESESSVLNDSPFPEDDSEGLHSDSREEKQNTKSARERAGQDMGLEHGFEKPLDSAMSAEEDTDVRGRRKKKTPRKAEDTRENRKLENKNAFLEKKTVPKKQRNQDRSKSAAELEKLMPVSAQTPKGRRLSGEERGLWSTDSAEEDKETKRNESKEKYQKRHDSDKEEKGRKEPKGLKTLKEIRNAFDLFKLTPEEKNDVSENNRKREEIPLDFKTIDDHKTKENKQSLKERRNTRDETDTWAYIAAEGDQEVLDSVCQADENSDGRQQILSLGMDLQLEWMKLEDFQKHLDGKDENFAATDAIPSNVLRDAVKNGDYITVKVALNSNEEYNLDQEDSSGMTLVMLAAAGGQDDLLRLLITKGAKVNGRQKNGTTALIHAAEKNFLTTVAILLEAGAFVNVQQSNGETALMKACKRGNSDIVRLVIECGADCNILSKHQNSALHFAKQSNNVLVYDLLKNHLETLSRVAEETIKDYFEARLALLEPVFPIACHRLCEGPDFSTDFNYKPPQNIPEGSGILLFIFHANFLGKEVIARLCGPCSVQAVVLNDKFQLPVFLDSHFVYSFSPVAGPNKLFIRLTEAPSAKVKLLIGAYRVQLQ
Sequence of Thyrotropin receptor (Homo sapiens) (P16473 whole entry, looked up): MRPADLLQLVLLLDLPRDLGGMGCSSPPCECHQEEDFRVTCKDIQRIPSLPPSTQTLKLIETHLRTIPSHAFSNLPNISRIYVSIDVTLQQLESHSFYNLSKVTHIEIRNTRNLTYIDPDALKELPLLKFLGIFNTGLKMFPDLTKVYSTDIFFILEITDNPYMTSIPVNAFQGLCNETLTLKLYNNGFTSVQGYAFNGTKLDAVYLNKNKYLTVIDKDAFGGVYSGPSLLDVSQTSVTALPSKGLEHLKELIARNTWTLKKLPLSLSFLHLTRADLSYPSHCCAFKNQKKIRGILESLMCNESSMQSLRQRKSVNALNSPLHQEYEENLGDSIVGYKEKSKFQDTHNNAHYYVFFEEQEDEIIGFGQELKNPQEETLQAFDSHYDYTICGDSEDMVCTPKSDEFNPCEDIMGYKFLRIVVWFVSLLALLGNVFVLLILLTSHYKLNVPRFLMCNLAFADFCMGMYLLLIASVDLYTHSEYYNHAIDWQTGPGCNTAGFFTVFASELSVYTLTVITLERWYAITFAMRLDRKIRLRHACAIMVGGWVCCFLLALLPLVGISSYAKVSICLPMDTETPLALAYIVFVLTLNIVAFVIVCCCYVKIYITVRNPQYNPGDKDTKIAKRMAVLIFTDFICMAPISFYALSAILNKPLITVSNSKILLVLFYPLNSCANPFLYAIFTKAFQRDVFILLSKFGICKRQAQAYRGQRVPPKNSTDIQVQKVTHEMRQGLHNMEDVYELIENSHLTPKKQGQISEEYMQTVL
Sequence of DNA repair nuclease/redox regulator APEX1 (Homo sapiens) (P27695 whole entry, looked up): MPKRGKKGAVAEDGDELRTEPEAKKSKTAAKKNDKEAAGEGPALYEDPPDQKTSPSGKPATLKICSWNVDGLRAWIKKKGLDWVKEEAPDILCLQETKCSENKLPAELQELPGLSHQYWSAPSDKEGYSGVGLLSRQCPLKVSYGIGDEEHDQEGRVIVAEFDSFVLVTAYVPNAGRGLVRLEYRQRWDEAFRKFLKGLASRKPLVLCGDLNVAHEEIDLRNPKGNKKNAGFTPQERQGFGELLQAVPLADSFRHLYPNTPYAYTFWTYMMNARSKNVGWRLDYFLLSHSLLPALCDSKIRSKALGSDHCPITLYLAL
Sequence of Voltage-gated inwardly rectifying potassium channel KCNH2 (Homo sapiens) (Q12809 whole entry, looked up): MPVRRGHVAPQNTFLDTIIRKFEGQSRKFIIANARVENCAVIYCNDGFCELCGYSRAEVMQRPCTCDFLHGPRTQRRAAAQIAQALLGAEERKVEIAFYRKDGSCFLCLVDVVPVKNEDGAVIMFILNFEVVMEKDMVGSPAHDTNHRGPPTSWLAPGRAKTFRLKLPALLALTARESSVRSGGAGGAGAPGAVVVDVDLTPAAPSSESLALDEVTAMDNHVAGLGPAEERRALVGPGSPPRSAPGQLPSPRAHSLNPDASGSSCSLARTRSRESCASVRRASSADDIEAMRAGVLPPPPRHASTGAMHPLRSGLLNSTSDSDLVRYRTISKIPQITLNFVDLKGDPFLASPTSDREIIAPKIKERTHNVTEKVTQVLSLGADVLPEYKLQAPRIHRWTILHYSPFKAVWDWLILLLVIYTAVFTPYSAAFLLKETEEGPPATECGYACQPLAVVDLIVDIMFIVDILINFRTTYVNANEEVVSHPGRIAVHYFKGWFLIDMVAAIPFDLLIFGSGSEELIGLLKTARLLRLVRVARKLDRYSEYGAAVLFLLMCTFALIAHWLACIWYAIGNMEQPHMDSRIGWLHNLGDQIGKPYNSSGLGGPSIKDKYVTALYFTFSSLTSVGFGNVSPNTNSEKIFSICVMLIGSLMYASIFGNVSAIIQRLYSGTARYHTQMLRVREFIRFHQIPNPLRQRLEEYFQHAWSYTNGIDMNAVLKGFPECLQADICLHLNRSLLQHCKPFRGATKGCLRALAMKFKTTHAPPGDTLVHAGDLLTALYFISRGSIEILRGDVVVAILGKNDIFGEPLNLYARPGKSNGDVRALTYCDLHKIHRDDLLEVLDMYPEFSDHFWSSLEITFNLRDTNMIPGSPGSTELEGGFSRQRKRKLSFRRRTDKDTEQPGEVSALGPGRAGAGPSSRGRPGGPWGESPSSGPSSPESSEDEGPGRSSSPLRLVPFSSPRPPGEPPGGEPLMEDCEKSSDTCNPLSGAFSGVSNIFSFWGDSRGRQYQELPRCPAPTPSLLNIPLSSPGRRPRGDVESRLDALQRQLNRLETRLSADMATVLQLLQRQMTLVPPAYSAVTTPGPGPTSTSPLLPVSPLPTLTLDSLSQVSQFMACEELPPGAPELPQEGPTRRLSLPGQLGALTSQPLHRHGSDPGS
Sequence of Galactokinase (Homo sapiens) (P51570 whole entry, looked up): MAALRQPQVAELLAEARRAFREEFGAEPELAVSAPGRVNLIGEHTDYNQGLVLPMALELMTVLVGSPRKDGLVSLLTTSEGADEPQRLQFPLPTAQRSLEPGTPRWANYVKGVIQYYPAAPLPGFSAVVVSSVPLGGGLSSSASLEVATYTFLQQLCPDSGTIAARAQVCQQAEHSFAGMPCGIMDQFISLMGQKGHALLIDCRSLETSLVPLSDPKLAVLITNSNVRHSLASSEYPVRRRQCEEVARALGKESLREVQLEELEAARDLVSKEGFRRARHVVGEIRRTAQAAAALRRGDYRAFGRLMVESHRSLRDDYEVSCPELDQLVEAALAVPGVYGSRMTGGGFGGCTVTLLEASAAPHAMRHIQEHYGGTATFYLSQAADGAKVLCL
Sequence of Transient receptor potential cation channel subfamily V member 1 (Homo sapiens) (Q8NER1 whole entry, looked up): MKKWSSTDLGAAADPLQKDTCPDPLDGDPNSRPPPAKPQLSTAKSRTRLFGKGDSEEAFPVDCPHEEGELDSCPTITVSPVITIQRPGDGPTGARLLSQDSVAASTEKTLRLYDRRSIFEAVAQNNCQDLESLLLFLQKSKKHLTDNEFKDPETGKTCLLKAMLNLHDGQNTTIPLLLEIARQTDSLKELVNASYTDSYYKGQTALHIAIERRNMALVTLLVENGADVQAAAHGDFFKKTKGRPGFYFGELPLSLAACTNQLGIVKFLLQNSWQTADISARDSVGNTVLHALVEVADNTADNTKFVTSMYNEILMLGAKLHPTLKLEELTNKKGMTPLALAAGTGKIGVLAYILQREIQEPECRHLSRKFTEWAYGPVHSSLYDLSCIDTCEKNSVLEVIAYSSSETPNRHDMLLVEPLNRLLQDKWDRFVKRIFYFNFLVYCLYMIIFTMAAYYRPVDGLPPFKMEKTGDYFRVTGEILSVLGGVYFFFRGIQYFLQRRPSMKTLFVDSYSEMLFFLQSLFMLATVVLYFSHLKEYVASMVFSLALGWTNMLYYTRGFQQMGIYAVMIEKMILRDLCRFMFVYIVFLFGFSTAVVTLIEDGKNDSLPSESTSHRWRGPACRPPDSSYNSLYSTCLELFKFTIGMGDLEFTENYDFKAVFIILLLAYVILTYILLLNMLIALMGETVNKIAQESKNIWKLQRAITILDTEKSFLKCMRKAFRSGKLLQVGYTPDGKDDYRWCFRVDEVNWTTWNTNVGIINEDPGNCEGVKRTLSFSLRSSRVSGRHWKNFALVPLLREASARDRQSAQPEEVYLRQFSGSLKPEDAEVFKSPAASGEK

C[N+]1(C)CCc2cc3c(cc2C1C1OC(=O)c2c1ccc1c2OCO1)OCO3 (configuration not stated)
1.78%: max response ([2]; measured here: cell count channel max response)
inactive: outcome [1] | activity change, negative = inhibition ([2]; at 57.5 µM (top of the series)) 2.12% | Potency [3] | Potency [4] | outcome [5] | Potency [6] | Potency [7] | Potency [9] | Potency [10] | Potency [11] | outcome [12] | outcome [13] | Potency [14] | Potency [15] | Potency [16] | Potency [17] | Potency [18] | Potency [19] | outcome [20] | outcome [21] | activation [22] 0.938% | outcome [23] | Potency [24] | Potency [25]
1.49%: max response ([2]; measured here: lipid channel max response)
active: Potency [8] 8.91 µM
